This is one part of a sample in which hits are shown more often than they occur.
NOMO-1 viab = NOMO-1 AML cell viability reduction, primary screen, STK33 inhibitor project, CellTiter-Glo luminescence. hit rate 7.5% among 37,000. inhibition, % (no concentration beside the values). NOMO-1 AML viability, 72 h. AID 2330, 2010; in the data active = inhibition above about 80%; inconclusive = no clear call, values can overlap the other calls
STK33 kin inh = STK33 kinase inhibitors, primary screen, biochemical, luminescence, ADP-Glo, MBP substrate. Serine/threonine-protein kinase 33 (Homo sapiens), Q9BYT3. inhibition, % at 12.5 µM. hit rate 0.44% among 27,000. AID 2322, 2010; in the data active = inhibition above about 20%; inconclusive = no clear call, values can overlap the other calls
PD-1 reverse act = activators reversing PD-1 mediated T-cell inhibition, primary screen, luminescence, primary human CD4 T cells, PD-L1 beads. activation, % (no concentration beside the values). 29,000 tested, under 10 active. CellTiter-Glo 96 h; call rule not given here;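 also: 0% = median vehicle wells and 100% = positive control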
Starred values were filed as active, the others as inactive.

C[C@@H]1CN([C@H](C)CO)C(=O)c2cccc(NC(=O)c3ccc(-c4nccs4)cc3)c2O[C@@H]1CN(C)CC1CCCCC1 was read as NOMO-1 viab 2 and PD-1 reverse act 0.
For CC(C)(C)NS(=O)(=O)c1ccc(NC(=O)CSc2nc3ccccc3s2)cc1 the results were NOMO-1 viab 15, STK33 kin inh 2 and PD-1 reverse act -1.
Cc1cc(C)cc(Oc2coc3cc(OCC(=O)NCc4ccccc4)ccc3c2=O)c1 was read as NOMO-1 viab 31 and PD-1 reverse act 0.
`Cc1cc(C)n(CCS(=O)(=O)c2ccc(Cl)cc2)n1` gave NOMO-1 viab -26 and PD-1 reverse act 0.
`N#C/C(=C\c1ccncc1)c1ccc(NC(N)=O)cc1` gave NOMO-1 viab 20 and PD-1 reverse act 0.
C[C@H]1CN([C@@H](C)CO)C(=O)c2cc(NC(=O)Nc3cccc4ccccc34)ccc2O[C@H]1CN(C)Cc1ccncc1 was read as NOMO-1 viab 108* and PD-1 reverse act -3.
For C[C@H]1CN([C@@H](C)CO)C(=O)c2cccc(NC(=O)Nc3ccc4c(c3)OCO4)c2O[C@H]1CN(C)Cc1ccccc1 the results were NOMO-1 viab 65 and PD-1 reverse act 2.
`COc1ccc(S(=O)(=O)N(C)CC(=O)Nc2cc(Cl)c(Cl)cc2Cl)cc1` gave NOMO-1 viab -10, STK33 kin inh -4 and PD-1 reverse act 0.
Screening COc1cccc(NC2=C(C#N)C(=O)NC(c3cccc(OC)c3O)S2)c1 (stereo not given) returned NOMO-1 viab 11 and PD-1 reverse act 1.
CC1(C)CC[C@]2(C(=O)O[C@@H]3O[C@H](CO)[C@@H](O)[C@H](O)[C@H]3O)CC[C@]3(C)C(=CCC4[C@@]5(C)C[C@@H](O)[C@H](O)[C@@](C)(COC(=O)c6cc(O)c(O)c(O)c6)C5[C@H](O)C[C@]43C)[C@@H]2C1 (stereo not given in full) was read as NOMO-1 viab 109*, STK33 kin inh 9 and PD-1 reverse act -1.
`O=C1C=CC(O)(/C=C/C(=O)O[C@@H]2[C@@H](O)[C@H](Oc3ccc(O)cc3)O[C@H](CO)[C@H]2O)C=C1` gave NOMO-1 viab 30, STK33 kin inh 19 and PD-1 reverse act -2.
C[C@H]1CN([C@@H](C)CO)C(=O)Cc2cc(NC(=O)Nc3ccc(F)cc3)ccc2O[C@@H]1CN(C)Cc1ccc(Oc2ccccc2)cc1 was read as NOMO-1 viab 107* and PD-1 reverse act 1.
For CC(C)(C)C1CCC2(CC1)C(C#N)C2(C#N)C(=O)c1ccccc1 (stereo not given) the results were NOMO-1 viab 125* and PD-1 reverse act -6.
Screening C=C1C(=O)O[C@@H]2C[C@H](C)[C@@H]3CC(=O)C(C)=C3C[C@H]12 returned NOMO-1 viab 121*, STK33 kin inh -4 and PD-1 reverse act -15.
`c1ccc(-c2cc3ccsc3o2)cc1` gave NOMO-1 viab 36 and PD-1 reverse act -1.
COc1ccc(SCC(=O)Nc2ccccn2)cc1 was read as NOMO-1 viab 11 and PD-1 reverse act 1.
For CC(=O)c1cccc(NC(=O)CN(C)S(=O)(=O)c2ccc(F)cc2)c1 the results were NOMO-1 viab 7, STK33 kin inh -1 and PD-1 reverse act 1.
CC(C)(C)c1ccc2cc(C#N)c(C#N)cc2c1 was read as NOMO-1 viab 140* and PD-1 reverse act 0.
`Cc1ccc(COc2ccc(I)cc2)cc1` gave NOMO-1 viab 19 and PD-1 reverse act 1.
COc1ccc(N=C(C)c2c(C(F)(F)F)[nH]n(-c3nc4ccccc4s3)c2=O)cc1OC was read as NOMO-1 viab 58 and PD-1 reverse act -1.
For CC(=O)Oc1ccc2occ(C(=O)CCN(C)C)c2c1 the results were NOMO-1 viab 140* and PD-1 reverse act -5.
O=C(/C=C/c1ccc(O)cc1)CC(=O)/C=C/c1ccc(O)cc1 was read as NOMO-1 viab 108*, STK33 kin inh 120* and PD-1 reverse act -1.
For COC(=O)c1ccc(NC(=O)CSc2nc3ccccc3c(=O)n2-c2ccc(C)cc2)cc1 the results were NOMO-1 viab 48, STK33 kin inh 1 and PD-1 reverse act -1.
COC(=O)Nc1ccc(N=Cc2cccs2)cc1 was read as NOMO-1 viab 8 and PD-1 reverse act 2.
